Assay [1] has as its target Thyrotropin receptor (Homo sapiens) (UniProt P16473). Briefly: qHTS assay to identify small molecule antagonists of the thyroid stimulating hormone receptor (TSHR) signaling pathway (AID 1259385; calls by dose curve; note: nearly all actives have a fitted effect of over 20% in size; note: potency is the fitted concentration of half-maximal effect). Put shortly: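 TSHR-HEK293 cells (800/well) plated 18 h, then compounds with Ro20-1724 and TSH at 1.5 ng/mL final, 30 min at room temperature. cAMP quantified by HTRF (cAMP-d2/anti-cAMP-cryptate, 1 h); 15 concentrations in triplicate.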
A general note: In qHTS, concentration-response curves come from the screen itself.

A short description of assay [2]: qHTS assay to identify small molecule agonists of the estrogen receptor alpha (ER-alpha) signaling pathway in the presence of an antagonist - cell viability counter screen (AID 1259386).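 Note: series mostly up to about 92 µM; cells exposed to compounds for 22 h at 37 °C before the viability read; nearly all actives have a fitted effect of over 30% in size.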 Summed up:
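Cytotoxicity was measured in parallel with the ERE-luciferase agonist screen, in the same wells. The cells were VM7Luc4E2, which endogenously express ER-alpha, and treatment was with compounds plus 10.0nM ICI-182,780 for 22hr.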

Assay [3] deals with Progesterone receptor (Homo sapiens) (UniProt P06401). Briefly: qHTS assay to identify small molecule agonists of the progesterone receptor (PR) signaling pathway (AID 1346784; calls by dose curve; note: nearly all actives have a fitted effect of over 30% in size). Summed up:
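PR-UAS-bla HEK 293T cells carrying a UAS-driven beta-lactamase reporter were seeded in medium with 2% charcoal-stripped FBS, preincubated 6 hr at 37C, then exposed to compounds in DMSO for 16 hr; agonism was read by LiveBLAzer B/G FRET fluorescence.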

For assay [4] the target is unchanged. Briefly: qHTS assay to identify small molecule antagonists of the progesterone receptor (PR) signaling pathway (AID 1346795; active = well fitted inhibition curve with a large enough effect in the signal ratio in the repeat runs, not every such curve was filed as active; the % refers to the signal ratio). Put shortly: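 PR-UAS-bla HEK293T cells carrying a UAS-driven beta-lactamase reporter were plated in medium with 2% charcoal-stripped FBS and rested 6 hr at 37C. Compounds were added with 1 nM R5020 (final) for 16 hr, then FRET substrate loaded 2 hr at room temperature.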

The nature of assay [5]: qHTS assay to identify small molecule antagonists of the progesterone receptor (PR) signaling pathway - cell viability counter screen (AID 1346798). Note: series mostly up to about 92 µM; nearly all actives have a fitted effect of over 50% in size. Put shortly:
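PR-UAS-bla HEK293T cells in medium with 2% charcoal-stripped FBS were treated with compounds plus R5020 for 16 hr at 37C. Cell viability was then read by CellTiter-Glo luminescence after 30 min at room temperature in the same wells.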

The nature of assay [6]: qHTS assay to identify small molecule antagonists of the TGF-beta/Smad signaling pathway - cell viability counter screen (AID 1346824). Note: nearly all actives have a fitted effect of over 50% in size. Put shortly:
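SBE-bla HEK 293T cells, incubated overnight, then compound plus 0.25 ng/mL TGF-beta1 (stock added) for 5 hr at 37 C. Viability was read in the same wells by CellTiter-Glo luminescence after 30 min at room temperature.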

The nature of assay [7]: qHTS assay to identify small molecule agonists of the TGF-beta/Smad signaling pathway - cell viability counter screen (AID 1346829). Note: top concentration of the series differs between compounds; nearly all actives have a fitted effect of over 45% in size. Put shortly:
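Tox21 qHTS format: SBE-bla HEK 293T cells treated with DMSO-dissolved compounds for 5 hr; CellTiter-Glo luminescence after 30 min at room temperature.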

Assay [8] in a line: qHTS assay to identify small molecule agonists of the TGF-beta/Smad signaling pathway (AID 1346859; active = well fitted activation curve with a large enough effect in the signal ratio in the repeat runs, not every such curve was filed as active; the % refers to the signal ratio; note: series mostly up to about 77 µM). Summed up: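 HEK 293T cells stably carrying a beta-lactamase reporter driven by the Smad binding element were seeded overnight, exposed to DMSO-dissolved compounds for 5 hr at 37 C, 5% CO2, then loaded with FRET substrate for 2 hr at room temperature.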
The target of assay [9] is Thyrotropin-releasing hormone receptor (Homo sapiens) (UniProt P34981). Briefly: qHTS assay to identify small molecule antagonists of the thyrotropin-releasing hormone receptor (TRHR) signaling pathway (AID 1346877; active = well fitted inhibition curve with a large enough effect in the repeat runs, not every such curve was filed as active; note: series mostly up to about 51 µM). Summed up: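 Antagonism is measured as suppression of the calcium response to 1 nM TRH in TRHR-HEK293 cells that have been dye-loaded for 2 h at 37 °C after overnight plating. Each compound is tested at 15 concentrations in triplicate.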
Sequence of Thyrotropin-releasing hormone receptor (Homo sapiens) (P34981 whole entry, looked up): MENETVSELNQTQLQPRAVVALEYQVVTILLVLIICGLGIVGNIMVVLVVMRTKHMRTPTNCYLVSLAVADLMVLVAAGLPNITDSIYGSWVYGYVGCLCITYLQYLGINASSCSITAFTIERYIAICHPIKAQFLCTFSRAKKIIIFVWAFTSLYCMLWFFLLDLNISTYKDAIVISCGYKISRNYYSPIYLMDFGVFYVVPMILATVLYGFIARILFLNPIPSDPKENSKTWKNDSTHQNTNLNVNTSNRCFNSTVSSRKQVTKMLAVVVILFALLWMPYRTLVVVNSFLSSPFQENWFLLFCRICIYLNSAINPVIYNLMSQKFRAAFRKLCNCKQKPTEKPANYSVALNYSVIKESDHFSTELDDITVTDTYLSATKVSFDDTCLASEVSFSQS

The target is the same in assay [10]. Briefly: qHTS assay to identify small molecule agonists of the thyrotropin-releasing hormone receptor (TRHR) signaling pathway (AID 1346891; calls by dose curve; note: series mostly up to about 58 µM). Summed up: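 TRHR-expressing HEK293 cells were plated 18 h at 37 °C/5% CO2, loaded with calcium dye 2 h at 37 °C, then given compound in DMSO; fluorescence was read kinetically for 3 min at 1 s intervals.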
The nature of assay [11]: Caspase-3/7 induction in HepG2 cells by small molecules, qHTS assay (AID 1346978). Note: nearly all actives have a fitted effect of over 15% in size. Put shortly:
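Wild-type HepG2 cells, 2,000/well, settled 5 hr at 37 C and 5% CO2, then compound-treated for 17 hr; caspase-3/7 activity read by luminescent Caspase-Glo 3/7 after 30 min at room temperature.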

The nature of assay [12]: Caspase-3/7 induction in CHO-K1 cells by small molecules, qHTS cell viability counter screen (AID 1346979). Note: nearly all actives have a fitted effect of over 35% in size. Summed up: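 Wild-type CHO-K1 cells were seeded at 1,500 per well, rested 5hr at 37 C, then exposed to compounds in DMSO. After 16hr, CellTiter-Fluor reagent was added and fluorescence read 1hr later as the viability measure.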
Assay [13] can be described thus: Caspase-3/7 induction in CHO-K1 cells by small molecules, qHTS assay (AID 1346980). Note: nearly all actives have a fitted effect of over 15% in size. Put shortly: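 Wild-type CHO-K1 cells exposed to compounds for 17hr at 37 C, 5% CO2. Caspase-3/7 activity then measured by Caspase-Glo 3/7 luminescence after 30min at room temperature.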
Assay [14] in a line: Caspase-3/7 induction in HepG2 cells by small molecules, qHTS cell viability counter screen (AID 1346981). Note: series mostly up to about 92 µM; nearly all actives have a fitted effect of over 30% in size. Put shortly:
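Cell viability is measured as a cytotoxicity counter screen alongside the Caspase-Glo 3/7 readout in identical wells. Wild-type HepG2 cells are treated with test compounds for 16 hr at 37 C before CellTiter-Fluor addition and a 1-hr incubation.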

Assay [15] has as its target Nuclear receptor subfamily 1 group I member 2 (Homo sapiens) (UniProt O75469). As to the kind of experiment: Human pregnane X receptor (PXR) small molecule agonists, qHTS assay (AID 1346982). Note: nearly all actives have a fitted effect of over 35% in size. Note: potency is the fitted concentration of half-maximal effect. Put shortly:
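Cells: HepG2 stably carrying PXR-Luc. Medium held 5% charcoal-stripped FBS. Compounds in DMSO added after 5 hr plating, incubated 24 hr, then luminescence quantified with ONE-Glo.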

In assay [16] the target is Nuclear receptor subfamily 1 group I member 2 (Rattus norvegicus) (UniProt Q9R1A7). As to the kind of experiment: Rat pregnane X receptor (rPXR) activation by small molecules, qHTS assay (AID 1346983). Note: nearly all actives have a fitted effect of over 20% in size. Note: potency is the fitted concentration of half-maximal effect. To be noted: rPXR luciferase reporter cells, One-Glo luminescence, 24 h; max activation: stronger effect = higher value. Summed up: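 Cell-based rPXR activation assay: rPXR cells, 2,000 per well, rested 5hr at 37 C, then exposed to compounds in DMSO for 24 hr at 37 C. Luciferase activity read by One-Glo luminescence after 30 min at room temperature.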
Sequence of Nuclear receptor subfamily 1 group I member 2 (Rattus norvegicus) (Q9R1A7 whole entry, looked up): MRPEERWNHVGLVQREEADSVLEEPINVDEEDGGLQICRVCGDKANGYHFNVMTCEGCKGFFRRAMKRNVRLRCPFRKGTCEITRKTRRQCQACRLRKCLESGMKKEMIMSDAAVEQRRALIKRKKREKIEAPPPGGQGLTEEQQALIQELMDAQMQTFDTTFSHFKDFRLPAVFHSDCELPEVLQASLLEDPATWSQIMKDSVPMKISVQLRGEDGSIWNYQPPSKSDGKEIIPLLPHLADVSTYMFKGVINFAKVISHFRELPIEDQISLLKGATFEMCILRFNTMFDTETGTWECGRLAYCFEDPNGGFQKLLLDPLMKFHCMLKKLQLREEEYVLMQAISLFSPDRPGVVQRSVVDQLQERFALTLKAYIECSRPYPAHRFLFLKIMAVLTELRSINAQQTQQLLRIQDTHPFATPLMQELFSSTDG

For assay [17], the target named is Nuclear receptor subfamily 1 group I member 2 (Homo sapiens) (UniProt O75469). Briefly: CYP3A4 induction through human pregnane X receptor (PXR) by small molecules, qHTS assay (AID 1346984). Note: nearly all actives have a fitted effect of over 40% in size. Note: potency is the fitted concentration of half-maximal effect. Put shortly: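 Quantitative HTS in DPX-2 cells, i.e. HepG2 transfected with PXR response element and CYP3A4-promoter luciferase. Compounds in DMSO incubated 24hr at 37C; then P450-Glo CYP3A4 substrate, 3uM final, 3hr; One-Glo luminescence.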
Sequence of Nuclear receptor subfamily 1 group I member 2 (Homo sapiens) (O75469 whole entry, looked up): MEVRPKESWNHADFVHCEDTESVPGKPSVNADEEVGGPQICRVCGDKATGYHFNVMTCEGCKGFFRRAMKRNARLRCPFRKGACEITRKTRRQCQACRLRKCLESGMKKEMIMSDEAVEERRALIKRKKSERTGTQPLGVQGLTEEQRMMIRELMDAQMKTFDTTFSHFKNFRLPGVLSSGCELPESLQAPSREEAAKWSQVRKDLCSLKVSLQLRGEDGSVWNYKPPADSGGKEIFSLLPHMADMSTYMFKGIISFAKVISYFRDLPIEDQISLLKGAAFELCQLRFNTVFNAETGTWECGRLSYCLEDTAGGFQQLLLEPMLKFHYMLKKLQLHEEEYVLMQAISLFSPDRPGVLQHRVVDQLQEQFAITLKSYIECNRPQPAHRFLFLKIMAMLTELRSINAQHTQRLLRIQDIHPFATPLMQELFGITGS

Assay [18] in a line: qHTS assay to identify small molecule agonists of the progesterone receptor (PR) signaling pathway - cell viability counter screen (AID 1346799; calls by dose curve; note: nearly all actives have a fitted effect of over 45% in size). Summed up:
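PR-UAS-bla HEK293T cells, 3,000 per well in medium with 2% charcoal-stripped FBS, were preincubated 6 hr at 37C, then exposed to compounds for 16 hr; viability was read as CellTiter-Glo luminescence after 30 min at room temperature.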

The nature of assay [19]: Human pregnane X receptor (PXR) small molecule agonists, qHTS cell viability counter screen (AID 1346977). Note: nearly all actives have a fitted effect of over 50% in size. Summed up:
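PXR-Luc HepG2 cells in medium with 5% charcoal-stripped FBS were pre-incubated 5hr, then exposed to compounds for 24hr at 37C. Viability was read in the same wells by CellTiter-Fluor fluorescence, reagent added after 23hr with a 1hr incubation.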

Unmarked numbers belong to inactive results. Records with an inconclusive call do not appear. Activity calls are given as the source filed them. Unless noted, calls come from the whole dose curve; as a rule, active = well fitted curve in the direction sought with a large enough effect in the repeat runs; inconclusive = weak or mixed curves; inactive = no such curve, though single readings can be large; an effect the other way counts as inactive or inconclusive.
% is set by controls: 0 for no effect and ±100 for the full control effect.

Sequence of Progesterone receptor (Homo sapiens) (P06401 whole entry, looked up): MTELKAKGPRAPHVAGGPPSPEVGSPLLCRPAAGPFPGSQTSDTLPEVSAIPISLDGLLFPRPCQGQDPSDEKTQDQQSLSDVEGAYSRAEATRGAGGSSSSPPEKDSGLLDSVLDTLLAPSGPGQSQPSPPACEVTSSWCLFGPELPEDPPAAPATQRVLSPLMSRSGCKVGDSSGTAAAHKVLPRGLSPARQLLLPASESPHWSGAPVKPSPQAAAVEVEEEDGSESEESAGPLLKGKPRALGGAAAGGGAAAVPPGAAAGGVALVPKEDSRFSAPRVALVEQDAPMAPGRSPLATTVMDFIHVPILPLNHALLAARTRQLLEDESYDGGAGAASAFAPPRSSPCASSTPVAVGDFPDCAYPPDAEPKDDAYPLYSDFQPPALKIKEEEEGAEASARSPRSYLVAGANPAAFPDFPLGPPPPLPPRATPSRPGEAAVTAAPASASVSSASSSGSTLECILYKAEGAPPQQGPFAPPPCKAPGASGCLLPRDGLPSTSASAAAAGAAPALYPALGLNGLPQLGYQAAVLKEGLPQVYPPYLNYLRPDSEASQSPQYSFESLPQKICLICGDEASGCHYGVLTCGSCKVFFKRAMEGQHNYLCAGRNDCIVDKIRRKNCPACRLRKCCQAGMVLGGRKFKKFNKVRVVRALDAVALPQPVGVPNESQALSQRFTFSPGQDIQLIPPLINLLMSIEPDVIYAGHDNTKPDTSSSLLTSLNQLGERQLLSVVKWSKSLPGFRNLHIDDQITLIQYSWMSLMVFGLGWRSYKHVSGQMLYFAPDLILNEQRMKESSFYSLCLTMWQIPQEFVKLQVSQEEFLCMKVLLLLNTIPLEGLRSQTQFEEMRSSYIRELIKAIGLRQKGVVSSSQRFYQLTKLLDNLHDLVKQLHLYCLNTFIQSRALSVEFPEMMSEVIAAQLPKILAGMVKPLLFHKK
Sequence of Thyrotropin receptor (Homo sapiens) (P16473 whole entry, looked up): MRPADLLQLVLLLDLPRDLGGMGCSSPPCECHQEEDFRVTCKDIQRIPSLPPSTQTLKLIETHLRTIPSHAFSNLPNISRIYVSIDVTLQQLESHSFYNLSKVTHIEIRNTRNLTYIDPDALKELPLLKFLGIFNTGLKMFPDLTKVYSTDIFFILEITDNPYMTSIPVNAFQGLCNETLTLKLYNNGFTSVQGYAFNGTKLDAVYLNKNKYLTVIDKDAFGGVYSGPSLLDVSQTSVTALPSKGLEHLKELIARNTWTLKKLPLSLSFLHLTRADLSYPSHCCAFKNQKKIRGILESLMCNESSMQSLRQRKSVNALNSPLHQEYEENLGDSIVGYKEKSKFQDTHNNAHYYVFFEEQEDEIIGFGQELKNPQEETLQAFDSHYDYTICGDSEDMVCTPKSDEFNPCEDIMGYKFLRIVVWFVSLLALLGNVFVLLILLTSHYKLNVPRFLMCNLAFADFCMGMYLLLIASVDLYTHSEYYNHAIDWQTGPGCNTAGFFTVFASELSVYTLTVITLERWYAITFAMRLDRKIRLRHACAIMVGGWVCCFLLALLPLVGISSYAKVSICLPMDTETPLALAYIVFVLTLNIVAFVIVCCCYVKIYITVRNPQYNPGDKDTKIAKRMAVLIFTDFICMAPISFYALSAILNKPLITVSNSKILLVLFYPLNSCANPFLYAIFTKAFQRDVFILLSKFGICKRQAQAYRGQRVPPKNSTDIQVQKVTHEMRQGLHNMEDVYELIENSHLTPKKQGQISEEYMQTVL

For `CC(C)=CCC1C(=O)N(c2ccccc2)N(c2ccccc2)C1=O`, the Potency entry in [1], in assay [2], in assay [3], in [4], in assay [5] and in assay [6] was “inactive” throughout. Further, the Potency entry in assay [7], in [8], in [10], in assay [11], in assay [12] and in assay [13] was “inactive” each time. The Potency entry in assay [14] is “inactive”. Also, the compound was classed as inactive in assay [9]. Moreover, the Potency in [15] was 29.8 µM (active); in [16], 28.2 µM (active); in assay [17], 5.01 µM (active).

In the case of `O=C(/C=C/c1ccccc1)OCCc1ccccc1`, in assay [1], the Potency was 68.6 µM (active). Besides, the Potency result in assay [2], in [3], in assay [4], in assay [5], in assay [18] and in assay [8] was “inactive” each time. Besides, the Potency result in [10], in [11], in [12], in [13], in assay [14] and in [15] was “inactive” throughout. The result in [9] was inactive.

`CN(C)CCN1C(=O)c2ccccc2N(C)c2ccccc21`: the Potency result in assay [1], in assay [2], in assay [3], in assay [4], in assay [5] and in assay [6] was “inactive” each time. For the same compound, the Potency entry in assay [7], in assay [8], in [10], in assay [19], in [11] and in assay [12] was “inactive” throughout. Besides, the Potency entry in assay [13], in assay [14] and in assay [17] was “inactive” throughout. In addition, in [9], the compound was classed as inactive. Besides, the max activation in [16] was 5.5%.

Consider `COC(=O)CS`, for which the Potency result in assay [1], in assay [2], in assay [3], in assay [4], in assay [5] and in assay [18] was “inactive” each time. Further, the Potency entry in assay [7], in [8], in assay [10], in [19], in [11] and in assay [12] was “inactive” throughout. Besides, the Potency entry in assay [13], in assay [14] and in [15] was “inactive” each time. Further, the outcome in assay [9] was inactive.

With `COC(=O)CCS`, the Potency entry in [1], in [2], in assay [3], in assay [4], in [5] and in assay [6] was “inactive” in each case. Further, the Potency entry in assay [7], in [8], in assay [10], in [19], in [11] and in assay [12] was “inactive” each time. Moreover, the Potency result in [13], in assay [14] and in [15] was “inactive” in each case. Moreover, the result in [9] was inactive.

Consider `CC1CC(OC(=O)C(O)c2ccccc2)CC(C)(C)N1C` (stereo not drawn), for which the Potency result in assay [1], in assay [2], in [3], in assay [4], in assay [5] and in assay [7] was “inactive” throughout. Also, the Potency result in assay [8], in [10], in [19], in [11], in assay [12] and in assay [14] was “inactive” throughout. Besides, in assay [9], the outcome was inactive.

The record behind these values is PubChem BioAssay (Tox21).
